SMILES strings stand for the structures. Inconclusive results are not listed. The source made the active and inactive calls. Calls come from the whole dose curve; as a rule, active = well fitted activation curve with a large enough effect; inconclusive = small, poorly fitted or top-dose-only effect; inactive = no such curve, though single readings can be large or run the other way.

This is an account of results in PubChem BioAssay AID720565 (National Center for Advancing Translational Sciences (NCATS), 2013).
Potency is the fitted concentration of half-maximal effect.

This experiment in a line: qHTS for small molecules that induce genotoxicity in ELG1 expressing cells: Confirmatory Assay for Cherry-picked Compounds. For activation: % of control where 0% means no effect. Note: nearly all actives have a fitted effect of over 35% in size. The note with it: ELG1-luciferase reporter cells, luminescence, 16 h; series mostly up to 46.1 µM; activation: at the top concentration. An excerpt: Cancer cells divide rapidly compared to normal cells in the body. During cell division, cancer cells need to duplicate their genome by DNA replication. The failure of genome duplication leads to cancer cells' death. Therefore, inhibitors of DNA replication could specifically kill cancer cells. Based on this concept, many chemotherapeutic agents were developed and have been used to treat cancer patients. However, there are a limited number of agents available in the clinical setting, and some of those that do exist have low efficacy and severe side effects. Therefore, if we can find the compounds that effectively block DNA replication either by directly damaging DNA or by inhibiting other cellular mechanisms, the options for cancer treatment will be broadened. We developed a quantitative high-throughput ELG1-luciferase reporter gene assay. Since the level of human ELG1 protein is enhanced in response to genetic stresses, increases in luciferase activity can be used to identify compounds that cause genetic stress. The data herein is the result of the confirmation assay against the cherry picked compounds selected from the primary qHTS (AID 504466). Activation is the desired outcome for this assay. NIH Chemical Genomics Center [NCGC] NIH Molecular Libraries Probe Centers Network [MLPCN] MLPCN Grant: MH092164 Assay Provider: Kyungjae Myung, National Human Genome Research Institute, NIH
For genotoxicity screening, 2,000 cells/ well (5 uL volume) were dispensed into white, solid-bottom 1536-well plates using a solenoid-based dispenser. Following transfer of 23 nL compound or DMSO vehicle by a pin tool, the plates were incubated 16 hr at 37 C, 5% CO2. Five microliter of ONE-Glo reagent (Promega) was then added to each plate. The assay plates were incubated for 30 min at room temperature followed by quantification of the luciferase activity using the PerkinElmer ViewLux CCD-based plate reader.
For orientation: In qHTS, concentration-response curves come from the screen itself.
`CCCCCCCCCCCCCC(=O)O[C@@H]1[C@@H](C)[C@@]2(O)[C@H](C=C(CO)C[C@]3(O)C(=O)C(C)=C[C@@H]23)[C@@H]2C(C)(C)C12OC(C)=O` (some centres not stated): the Potency was 8.9 nM (active). `CC(=O)OCC1=C[C@H]2[C@@H]3C(C)(C)[C@]3(OC(=O)Cc3ccccc3)C[C@@H](C)[C@]2(O)[C@@H]2C=C(C)C(=O)[C@@]2(O)C1`: the Potency was 396 nM (active). Still for that read-out and setting: with `CCCC(=O)O[C@@H]1[C@@H](C)[C@@]2(O)[C@@H](C=C(CO)C[C@]3(O)C(=O)C(C)=C[C@@H]23)[C@@H]2C(C)(C)[C@]12OC(=O)CCC` the figure was 99.6 nM (active). On the same count and under the same terms, as for `C=C(C)[C@@]12OC3(c4ccccc4)O[C@@H]1[C@@H]1[C@@H]4O[C@]4(CO)[C@@H](O)[C@]4(O)C(=O)C(C)=C[C@H]4[C@@]1(O3)[C@H](C)[C@H]2OC(=O)/C=C/C=C/c1ccccc1`, the figure is 50 nM (active). As to `O=C(CCl)c1ccc(O)c(O)c1`, the “activation” value is -1.84% (inactive). Consider `CCCSc1ccc2nc(NC(=O)OC)[nH]c2c1`, for which the Potency was 8880 nM (active). Same read-out and setting: as for `C[C@@H]1C[C@@H]2[C@H]([C@H]3C=C(COC(=O)c4ccccc4)[C@@H](O)[C@]4(O)[C@@H](O)C(OC(=O)c5ccccc5)=C[C@@]14C3=O)C2(C)C`, the figure is 500 nM (active).
